KB-V1 cytotox – KB-V1 MDR subline cytotoxicity. Potency, µM (doses to about 46.1 µM), most hits filed as cytotoxic. hit rate 3.4% among 400,000. KB-V1 MDR cells viability, CellTiter-Glo, 72 h. AID 1347076; note: % is set by controls: 0 for no effect and ±100 for the full control effect; nearly all actives have a fitted effect of over 60% in size
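Cytotoxicity via CellTiter-Glo luminescence after 72 h compound exposure at 37 degrees C. Cells: drug-selected KB-V1 line, DMEM phenol-red free plus 10% FBS. Compounds tested at multiple concentrations; normalized data fitted to concentration-effect curves.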
SW480 rerep – inducers of DNA re-replication in SW480 colon cancer cells | AID 624297 | SW480 DNA re-replication, Hoechst DNA content imaging, 48 h | hit rate 1.8% among 340,000 | Potency, µM (series often up to 46.1 µM), for the others: top-dose re-replication activation, most hits filed as activators; note: % of control where 0% means no effect; nearly all actives have a fitted effect of over 55% in size
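250 cells/well; 23 nL cpd via pin tool; 48 hr, 37 C, 5% CO2; Hoechst 40 min; imager read of total nuclear intensity, ex 405/em 500-530 nm.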
KB-3-1 tox – KB-3-1 parental cell cytotoxicity. KB-3-1 viability, CellTiter-Glo ATP luminescence, 72 h. Potency, µM (series often up to 46.1 µM), usual class: cytotoxic. hit rate 1.4% among 400,000. AID 1347075; note: % is set by controls: 0 for no effect and ±100 for the full control effect; nearly all actives have a fitted effect of over 60% in size
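Cytotoxicity in the drug-sensitive parental line KB-3-1 was scored as loss of CellTiter-Glo luminescence following 72 h incubation with compound. Values come from curve fitting of normalized concentration-response data.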
RORg inh – ROR gamma (mouse) transcription inhibition. Potency, µM (titrated, usually from 53.6 µM), for the others: at the top dose activity change, negative = inhibition, usual class: inhibitors. Drosophila S2 Gal4-RORgamma UAS-luciferase reporter, 20 h. hit rate 5.4% among 310,000. AID 2551. P51450; note: % is set by controls: 0 for no effect and ±100 for the full control effect; nearly all actives have a fitted effect of over 60% in size
Target sequence (P51450 whole entry, looked up, the tested form may be a part): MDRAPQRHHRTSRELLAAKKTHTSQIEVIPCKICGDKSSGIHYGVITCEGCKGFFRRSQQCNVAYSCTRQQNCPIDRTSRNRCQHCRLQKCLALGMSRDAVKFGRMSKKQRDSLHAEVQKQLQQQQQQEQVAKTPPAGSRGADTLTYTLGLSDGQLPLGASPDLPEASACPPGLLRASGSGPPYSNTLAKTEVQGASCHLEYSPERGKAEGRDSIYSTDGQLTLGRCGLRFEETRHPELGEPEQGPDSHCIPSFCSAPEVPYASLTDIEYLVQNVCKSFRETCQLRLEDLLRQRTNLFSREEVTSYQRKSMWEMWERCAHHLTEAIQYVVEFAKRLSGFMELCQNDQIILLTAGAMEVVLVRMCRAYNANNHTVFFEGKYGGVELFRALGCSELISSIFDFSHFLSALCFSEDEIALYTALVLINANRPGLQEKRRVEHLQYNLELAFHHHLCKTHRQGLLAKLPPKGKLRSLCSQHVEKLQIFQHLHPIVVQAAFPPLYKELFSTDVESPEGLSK
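Stable Schneider cell line, Gal4 DNA-binding domain fused to ROR gamma, UAS-luciferase. Cmpd 1 hr RT → CuSO4 700 uM final → 20 hr RT → luciferase reagent 10 min → luminescence.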
VP16 counter – counter-screen for ROR gamma inhibitors: Gal4-VP16 reporter; Drosophila S2 Gal4-VP16 UAS-luciferase, luminescence, 20 h; Potency, µM (highest dose often 53.6 µM), without a hit: top-dose activity, negative = inhibition, usual class: inhibitors; hit rate 3.5% among 310,000; AID 2546;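 note: Gal4-VP16 expression switched on by copper sulfate through the metallothionein promoter; % is set by controls: 0 for no effect and ±100 for the full control effect; nearly all actives have a fitted effect of over 50% in size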
MCF10A rereplic – inducers of DNA re-replication in MCF 10A breast cells. MCF 10A DNA re-replication, Hoechst nuclear intensity, 48 h. Potency, µM (series often up to 46.1 µM), without a hit: at the top dose activity, positive = re-replication, usual class: activators. hit rate 2.9% among 350,000. AID 624296; note: % of control where 0% means no effect; nearly all actives have a fitted effect of over 50% in size
* marks the source's active call; other numbers are inactive results; i = inactive; ? = inconclusive; · = no result given; [ ] = another dose, or the depositor's remark. Compounds with a hit are over-represented: about 10% of the library has one in this group of screens. Calls come from the whole dose curve; as a rule, active = well fitted curve in the direction sought with a large enough effect; inconclusive = small, poorly fitted or top-dose-only effect, or another doubt; inactive = no such curve, though single readings can be large; an effect the other way counts as inactive or inconclusive. Potency is the fitted concentration of half-maximal effect.

SMILES | KB-V1 cytotox | SW480 rerep | KB-3-1 tox | RORg inh | VP16 counter | MCF10A rereplic
Cc1ccc(S(=O)(=O)Nc2ccc3cn[nH]c3c2)c(C)c1 | i | 16µM* | i | · | · | 16%
Cc1ccccc1C(=O)Nc1ccc(N2CCCC2)cc1 | ? | -13% | ? | 1% | -1% | 0%
S=c1[nH]nc(-c2ccco2)n1/N=C/c1ccccn1 | · | · | · | -22% | -2% | ·
O=C(Nc1ccccc1Br)c1ccccc1-c1ccccc1 | ? | 16µM* | 7.3µM* | -25% | -3% | 13µM*
Cc1cc(C)c2nc(NCCCNC(=S)NCCCN(C)C)c(C#N)cc2c1 | i | 12µM* | ? | ? | -4%[10 µM] | 18µM*
COc1ccc(NC(=O)CN(C)C(=O)/C=C/c2ccc(S(=O)(=O)N3CCCCCC3)cc2)cc1 | 21µM* | 13% | ? | · | · | ?
COc1ccc(CCNC(=O)Cn2c(=O)n(-c3cc(OC)c(OC)c(OC)c3)c(=O)c3ccccc32)cc1OC | ? | · | i | · | · | ·
CC(=O)ON=C1C=CC(=C(C#N)c2ccccc2)C=C1 | 7.3µM* | · | 3.7µM* | · | · | ·
Cc1cccc(NC(=O)CNC(=O)COc2ccc(C(=O)c3ccc(F)cc3)cc2)c1C | ? | ? | 6.5µM* | 32% | 9% | 15µM*
COc1ccc(NC(=O)c2c(NCc3ccc(OC)c(OC)c3OC)sc3c2CCC3)c(OC)c1 | i | · | i | · | · | ·
C1=Cc2ccccc2/C1=C\c1ccc2c(c1)OCO2 | i | · | i | · | · | ·
CCCN(CC(=O)Nc1cc(Cl)ccc1Cl)C(=O)c1ccc(N2CCCC2=O)cc1 | 7.3µM* | -4% | ? | · | · | 2%
O=C(Nc1ccc(N2CCOCC2)cc1)c1cccc2ccccc12 | ? | 9.2µM* | ? | 0% | 3% | 29%
N#CC1=C(S)N(c2ccccc2)C(c2ccc(-c3cc(Cl)ccc3Cl)o2)NC1=O (centres undefined) | ? | -10% | i | 13µM* | ? | ?
CC1=C(C(=O)N(C)C)CC(CC(=O)NC2CC2)C(=O)N1Cc1ccccc1 (centres undefined) | i | · | i | · | · | ·
Cc1ccc(CNC(=O)c2ccc3c(=O)c(O)c(-c4ccc(C)cc4)[nH]c3c2)cc1 | ? | ? | 4.6µM* | -6% | -20% | ?
O=c1c2cn[nH]c2[nH]c(=S)n1-c1ccccc1 | i | -4% | i | -26% | 5% | -2%
CC(C)=NNc1nc(-c2ccccc2)c(C)s1 | i | -21% | i | 11µM* | -26% | 16%
Cc1ccc(NC(=O)CCc2c(C)nc3c(-c4ccc(F)cc4)c(C)nn3c2C)cc1F | i | · | i | · | · | ·
CCOc1cc(Cl)c(S(=O)(=O)n2ccnc2)cc1Cl | ? | · | i | · | · | ·
Cc1ccc(C(=O)Nc2cccc(C(=O)NCc3ccccc3)c2)cc1 | 4.6µM* | 2% | 8.2µM* | 39% | -13% | ?
CCCN(CCC)c1nc(-c2ccccc2F)nc2ccccc12 | i | · | i | · | · | ·
CCOC(=O)CNC(=O)Nc1nnc(-c2ccc(OCC)cc2)o1 | i | -5% | i | 3.2µM* | 5.6µM* | 2%
Cc1cc(CN(C)C(=O)c2cc(COc3ccc4ncccc4c3)on2)on1 | i | 0% | ? | 7.9µM* | 3.2µM* | -1%
Cn1cccc1-c1cc2n(n1)CCC(=O)N2CCCC(=O)NCc1cccc(Cl)c1 | i | · | i | · | · | ·
SMILES | KB-V1 cytotox | SW480 rerep | KB-3-1 tox | RORg inh | VP16 counter | MCF10A rereplic
CCOC(=O)C1=CCN(S(=O)(=O)c2ccc(C)cc2)C1c1ccc(Cl)c(Cl)c1 (centres undefined) | i | · | i | · | · | ·
Cc1ccc(C)n1-c1ccc(N2CCOCC2)c([N+](=O)[O-])c1 | i | ? | ? | -3% | 6% | ?
Cc1cccc(OCc2occc2C(=O)Nc2cccc(-n3cnnn3)c2)c1 | i | -1% | i | 25% | -2% | 1%
COc1ccc(CCn2c(=N)c(C(=O)N3CCN(C)CC3)cc3c(=O)n4ccccc4nc32)cc1 | i | 23µM* | i | -26% | -1% | 9.2µM*
Cc1cccc(NC(=O)c2oc3ccc(S(=O)(=O)N4CCCCC4)cc3c2C)c1C | i | · | i | · | · | ·
Cc1cc(C)n(-c2ccc(C(=O)N3CCC(CO)(Cc4ccccc4)CC3)cc2)n1 | i | -4% | i | 2.5µM* | ? | -2%
C=CCn1c2ccccc2c2nnc(SCCN3CCCCC3)nc21 | i | -3% | ? | -9%[1.91 µM] | -15% | 15%
O=C(Nc1ccon1)c1ccc(N2CCCCC2)c([N+](=O)[O-])c1 | i | 2% | i | -1% | -9% | -6%
C[C@H](NC(=O)CNC(=O)[C@@H](NC(=O)[C@H](Cc1ccccc1)NC(=O)CNC(=O)CNC(=O)[C@@H](N)Cc1ccccc1)[C@@H](C)O)C(=O)N[C@@H](CCCN=C(N)N)C(=O)N[C@@H](CCCCN)C(=O)N[C@@H](CO)C(=O)N[C@@H](C)C(=O)N[C@@H](CCCN=C(N)N)C(=O)N[C@@H](CCCCN)C(N)=O | · | · | · | 19% | -10% | ·
Cc1ccc(S(=O)(=O)N(CC(=O)Nc2cccnc2)c2cc(Cl)ccc2C)cc1 | i | · | i | · | · | ·
NC(=O)COC(=O)c1cc(=O)[nH]c2ccccc12 | i | -5% | i | -2% | -11% | 1%
COc1ccc(Cc2n[nH]c(=S)o2)cc1 | i | 5% | i | 9% | -2% | -1%
COc1cccc(N2CCN(C(=S)NCCc3ccccc3)CC2)c1 | i | 2%[9.22 µM] | i | 25µM* | ? | 22%
CC(=O)c1ccc(NC(=O)CCSc2nc(-c3ccco3)cc(C(F)(F)F)n2)cc1 | i | · | i | · | · | ·
CCc1c(O)nc(SCC(=O)Nc2ccccc2)n(-c2ccccc2)c1=O | i | 21µM* | i | 42% | -1% | 3.7µM*
O=C(CC(Sc1ccc(Br)cc1)C(=O)O)c1ccc(Br)cc1 (centres undefined) | · | · | · | 14µM* | ? | ·
CCC(C)(C)n1nnnc1C(c1cc2cc(OC)ccc2[nH]c1=O)N1CCc2ccccc21 (centres undefined) | 18µM* | 7% | ? | 22% | 3% | -1%
COc1ccc(C(=O)NC(C(=O)N2CCN(c3ccccc3O)CC2)C(C)C)cc1 (centres undefined) | ? | -5% | i | 2% | 11% | 6%
COc1ccc(N(C(=O)CCl)C(C(=O)NC2CCCCC2)c2cccnc2)cc1 (centres undefined) | 21µM* | ? | 10µM* | ? | -13% | 18µM*
CCCN(C(=O)c1c(C)oc2ncn(CC(C)C)c(=O)c12)c1ccccc1C | i | · | i | · | · | ·
CC(C)c1cc(C(C)C)c(S(=O)(=O)N2c3ccccc3[C@@]3(Br)C[C@H]4C(=O)N[C@@H](Cc5ccccc5)C(=O)N4[C@@H]23)c(C(C)C)c1 | ? | ? | 16µM* | · | · | -28%
CCC(=O)Nc1cccc(-c2nnc(-c3ccccc3)o2)c1 | i | -4% | i | · | · | -4%
CCOC(=O)C1=C[C@@H](c2ccccc2)N(S(=O)(=O)c2ccc(C)cc2)[C@H]1c1ccccc1Cl | i | · | i | · | · | ·
C[C@@]1(O)C(O)[C@@H](CO)O[C@H]1n1cnc2c(NC3CCCC3)nc(Cl)nc21 (some centres undefined) | · | · | · | 32% | -17% | ·
CC(C)NC(=O)C1(C)Cc2c(-c3ccc(N(C)C)cc3)ccnc2O1 (centres undefined) | ? | · | i | · | · | ·
C=CCNC(=S)NNC(=O)COc1ccc2cc(Br)ccc2c1 | ? | 6% | i | 3.2µM* | ? | 26%
Cc1ccc(C(=O)CSc2nnc(-c3ccccc3)n2-c2ccccc2)o1 | ? | 3% | i | 1% | 19% | ?

Bioassay records: PubChem, National Center for Advancing Translational Sciences (NCATS)
